Reference: PubChem BioAssay AID588473 (Sanford-Burnham Center for Chemical Genomics, 2011)
Hit rate of the full screen: of about 350,000 compounds, about 1,600 (0.46%) were called active.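 The calls were made as follows: active = activation of at least 50%, plus an integration ratio under a set limit after plate pattern correction; inactive = the rest.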 For the sample, actives were picked, then their nearest neighbours and some compounds at random.

Each molecule was assayed on CRF-binding protein / CRF receptor 2 complex (human) (assay: agonists of CRF-BP/CRF-R2 complex, primary screen, cell-based, HEK293, calcium dye fluorescence, uHTS (AID 588473;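 also: plate controls were neutral control wells without compound for no effect and CRF at EC100 for full effect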)). Details: calcium dye fluorescence (FLIPR), at 13.2 µM, active compounds read high, percent of saturating CRF peptide response.

activation, inactive:
COCCCNCC(=O)Nc1sc(C)c(C)c1C(=O)OC -2.35%
CCOC(=O)c1nnn2c3ccccc3c(=O)n(C)c12 0.18%
CC1CC1C(=O)OCC(=O)Nc1cccc(F)c1 (stereo not drawn) 1.09%
Cc1ccc(S(=O)(=O)/N=C2\C=C(NS(=O)(=O)c3ccc(C)cc3)C(=O)c3ccccc32)cc1 -2.69%
CCCN(CC(=O)Nc1ccc(C(N)=O)cc1)CC(=O)Nc1ccccc1C -1.42%
CCOc1ccccc1NC(=S)NC(=O)CCc1ccccc1 0.36%
Cc1nn(CC(=O)NC2CCCCC2)c(=O)c2cccn12 -0.23%
CCC(=O)Nc1cc(C(F)(F)F)ccc1N1CCCC1 -0.05%
Cc1cc2c(cc1C)[n+](C)cn2CC(O)COCC1CC=CCC1 (stereo not drawn) 0.16%
N#CC1(NC(=O)COC(=O)CCN=C2NS(=O)(=O)c3ccccc32)CCCCC1 8.71%
N#Cc1c(C(F)(F)F)cc(-c2ccc(Cl)cc2)nc1SCC(=O)O 0.45%
Cc1cccc(CC2(O)C(=O)Nc3ccccc32)n1 (stereo not drawn) -0.62%
COc1ccc(NC(=O)N(C)C[C@H]2Oc3ncc(C#C[C@@H](C)O)cc3C(=O)N([C@H](C)CO)C[C@H]2C)cc1 5.65%
CC1(C)N=C(c2ccccn2)C(C)(C)N1O 2.11%
C/C(CC(=O)NC(C)(C)C)=N\NC(=O)c1ccco1 -2.93%
O=C(O)C1OC(C(=O)O)C2C1C(F)(F)C2(F)F (stereo not drawn) 0.58%
COc1ccc(C(=O)NC(=S)NC2CCCCC2)cc1 1.07%
Cc1nn(C(C)(C)C)c(OC(=O)CC(C)C)c1S(=O)(=O)c1ccccc1 4.7%
COC(=O)c1c(CCl)noc1C(=O)NC(C)C 0.17%
O=C(c1cccs1)N1CCCC(c2nc(-c3ccc(F)cc3)no2)C1 (stereo not drawn) -3.55%
CCCS(=O)(=O)N1CCC(C(=O)NCCc2ccc(OC)c(OC)c2)CC1 -0.54%
CCOc1ccc(NC(=O)c2ccc(CSc3nnnn3C)cc2)cc1 1.79%
Cc1ccc(C(=O)N/C(=C/c2ccco2)C(=O)NCCc2c[nH]c3ccccc23)cc1C -0.5%
CCOc1cc(C=NNC(=O)CCCC(=O)NN=Cc2ccc(O)c(OCC)c2)ccc1O -2.14%
O=S(=O)(Nc1ccc(-c2ccc(N3CCOCC3)nn2)cc1)c1cc(Cl)ccc1Cl 0.21%
COc1ccc(-c2nnc(NC(=O)CS(=O)(=O)c3ccc(Cl)cc3)o2)c(OC)c1 -1.55%
CCOC(=O)c1c(NC(C)=O)sc2c(O)c(Br)ccc12 1.34%
Cn1cccc1C(=O)NNC(=O)COc1ccc(Br)cc1 0.35%
CC(C(=O)NC1CCS(=O)(=O)C1)N1C(=O)/C(=C/c2ccc(Cl)cc2)SC1=S (stereo not drawn) 0.11%
CC(C)n1c(CN2CCN(Cc3ccccc3)CC2)nc2ccccc21 1.04%
Cc1cc(C(=O)COC(=O)C2CC2)c(C)n1-c1ccc(F)cc1 -3.55%
NC(N)=Nc1nc2ccc(Br)cc2c(=O)[nH]1 -1.35%
Cc1ccc2oc(=O)ccc2c1 -1.36%
CSc1cccc(NC(=O)CN2C(=O)COc3ccc(S(=O)(=O)N4CCOCC4)cc32)c1 -1.06%
Cc1ccc(N2C(=O)CC(Nc3cccc4ccccc34)C2=O)cc1 (stereo not drawn) 0.15%
CCCNC(=O)c1ccc(N2CCC3(CC2)CC(c2ccc(Cl)cc2)=NO3)c([N+](=O)[O-])c1 0.95%
O=C(NC(=O)N1CCOCC1)c1ccccc1 5.54%
COc1ccccc1CNC(=O)c1cc(=O)c2ccccc2o1 -1.3%
CCN(Cc1ccncc1)C(=S)Nc1ccccc1C -0.24%
Cc1cc(Cl)ccc1C(=O)C1CCCN(C(=O)c2ccc3c(c2)OCO3)C1 (stereo not drawn) -0.83%
Cc1noc(C)c1S(=O)(=O)N(C)Cc1ccccc1 -2.84%
CCOC(=O)Cc1c(C)nc2c(C#N)c(C)nn2c1C -2.38%
Cc1cccc(N(C)C(=O)CN2C(=O)COc3ccc(S(=O)(=O)N4CCCCCC4)cc32)c1 21.6%
CCCC(=O)Nc1ncnc2c1ncn2[C@@H]1O[C@@H]2OP(=O)(O)OC[C@H]2[C@H]1OC(=O)CCC -0.33%
Cc1ccc(NC(=O)C(C)c2cccc(C(=O)c3ccccc3)c2)cc1 (stereo not drawn) -1.3%
CCn1c(=O)c2ccccc2n(CC(=O)N2CCCc3ccccc32)c1=O 0.82%

activation, active:
CN1C(=O)c2cccc3c(N)ccc(c23)C1=O 222%
Brc1ccc(C2=CC(c3ccco3)n3ncnc3N2)cc1 (stereo not drawn) 274%
Cc1ccc(Cl)cc1N1CCN(C(=O)c2cccc3c(=O)c(C)c(-c4ccccc4)oc23)CC1 63.6%
CCOC(=O)/C(C#N)=C/c1ccc(N2CCCCC2)cc1 69.9%
CCc1nnc(NC(=O)CSc2nc(SC)ns2)s1 113%
CCN(CC)CCCC(C)n1c2nc(=O)[nH]c(=O)c-2nc2cc(Cl)ccc21 (stereo not drawn) 192%
COc1ccccc1N(CC(=O)N1CCCCC1)S(=O)(=O)c1ccccc1 59.4%
Cc1ccc(-c2nn(-c3ccccc3)cc2/C=C2\SC(=S)N(CCCCCC(=O)O)C2=O)o1 60.7%
Cc1cccc(C)c1N1CCN(S(=O)(=O)N2CCCCC2)CC1 152%
O=c1c2cc(Br)ccc2nc(-c2cccc(Cl)c2)n1O 66.9%
COc1cc(C)c(C)cc1S(=O)(=O)N1CCCc2ccccc21 53.4%
COc1cccc2c1C(=O)c1c(O)c3c(c(O)c1C2=O)CC(O)(C(C)=NNC(=O)c1ccc(Cl)c(Cl)c1)CC3OC1CC(N)C(O)C(C)O1 (stereo not drawn) 67.3%
